Source: PubChem
Only some compounds are listed: those with a hit (about 2.4% of all), similar ones and a draw of the others.
INS-1E GSIS act – GLuc luminescence reporter in INS-1E cells, primary screen for activators of glucose-dependent secretion of insulin. 370,000 compounds, 0.61% hits. INS-1E GLuc reporter insulin secretion, 2-3 h. activation, % at 16.6 µM;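 active means lowest replicate activation of at least 40%, so every replicate reaches that level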;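 further: 0% = median of neutral control wells and 100% = median of IBMX positive control wells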
Dyrk1A ADPGlo – rat Dyrk1A kinase inhibitors, primary screen, biochemical, single point, plate reader; ADP-Glo luminescence, NFATc1 peptide; inhibition, % at 12.5 µM; 310,000 compounds, 0.43% hits; AID 504441, 2011;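 further: plate controls were vehicle with enzyme for no effect and no enzyme for full effect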
miR122 inh – miR-122 Renilla sensor signal increase in Huh7, primary screen, miR-122 inhibitor project, cell-based, single point, plate reader | Huh7 miR-122 Renilla luciferase sensor, 48 h; neutral wells = 0, positive control = 100 | activation (reporter increase), % at 12.5 µM | 340,000 compounds, 0.3% hits;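 active means mean replicate activation score at least 90 and every replicate individually at or above 90; inconclusive means only one of the two criteria met; inactive means neither criterion met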;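 further: higher luciferase means less miR-122 activity so hits act as miR-122 inhibitors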
NSD2 inh – NSD2 histone methyltransferase inhibitors, primary screen, biochemical, AlphaScreen, single concentration, set 2 | Histone-lysine N-methyltransferase NSD2 (Homo sapiens), O96028 | NSD2 peptide methylation, 120 min | inhibition, % at 12.5 µM | 310,000 compounds, 0.54% hits | AID 743445, 2014
Target sequence (O96028 whole entry, looked up): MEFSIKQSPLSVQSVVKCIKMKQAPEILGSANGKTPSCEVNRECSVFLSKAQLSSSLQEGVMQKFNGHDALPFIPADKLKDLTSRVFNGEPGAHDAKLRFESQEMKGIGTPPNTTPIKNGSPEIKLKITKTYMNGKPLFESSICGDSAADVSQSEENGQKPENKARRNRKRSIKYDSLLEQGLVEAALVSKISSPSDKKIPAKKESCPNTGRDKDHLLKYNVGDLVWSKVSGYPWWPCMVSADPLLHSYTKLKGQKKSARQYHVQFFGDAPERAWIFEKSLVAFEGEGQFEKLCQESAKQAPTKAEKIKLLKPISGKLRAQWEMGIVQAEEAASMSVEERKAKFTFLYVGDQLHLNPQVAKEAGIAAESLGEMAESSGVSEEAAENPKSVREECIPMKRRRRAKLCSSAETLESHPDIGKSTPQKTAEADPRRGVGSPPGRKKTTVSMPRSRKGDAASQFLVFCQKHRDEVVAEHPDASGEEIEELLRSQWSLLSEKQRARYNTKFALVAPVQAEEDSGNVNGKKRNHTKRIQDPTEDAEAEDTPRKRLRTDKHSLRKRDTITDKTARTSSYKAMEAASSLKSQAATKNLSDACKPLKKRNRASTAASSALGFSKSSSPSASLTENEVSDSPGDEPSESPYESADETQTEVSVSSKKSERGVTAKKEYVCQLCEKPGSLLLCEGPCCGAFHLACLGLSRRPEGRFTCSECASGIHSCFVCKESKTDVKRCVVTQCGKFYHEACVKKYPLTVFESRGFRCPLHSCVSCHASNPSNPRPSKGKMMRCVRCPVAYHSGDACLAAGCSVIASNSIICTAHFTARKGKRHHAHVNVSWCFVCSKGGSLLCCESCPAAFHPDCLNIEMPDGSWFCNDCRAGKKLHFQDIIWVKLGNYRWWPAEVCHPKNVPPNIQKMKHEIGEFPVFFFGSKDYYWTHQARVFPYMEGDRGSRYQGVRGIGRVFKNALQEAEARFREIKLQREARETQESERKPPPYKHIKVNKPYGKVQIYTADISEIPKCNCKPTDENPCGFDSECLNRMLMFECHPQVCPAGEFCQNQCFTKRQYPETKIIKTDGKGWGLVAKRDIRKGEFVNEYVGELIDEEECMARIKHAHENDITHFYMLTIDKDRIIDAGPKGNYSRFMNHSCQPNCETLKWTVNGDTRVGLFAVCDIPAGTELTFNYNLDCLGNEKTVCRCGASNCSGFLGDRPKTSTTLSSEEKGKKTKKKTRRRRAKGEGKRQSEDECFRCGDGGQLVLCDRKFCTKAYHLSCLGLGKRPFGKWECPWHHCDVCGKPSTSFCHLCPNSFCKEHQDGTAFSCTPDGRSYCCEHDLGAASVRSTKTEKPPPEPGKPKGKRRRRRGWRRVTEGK
Wnt bcat act – Wnt/beta-catenin pathway activators, primary screen, cell-based, plate reader, single point | Wnt/beta-catenin reporter cell assay, activator | activation, % at 9.35 µM | 300,000 compounds, 1.2% hits; in the data active means activation above about 30%, passing the limit was not always enough; inconclusive means no clear call, values can overlap the other calls;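 further: 0% = neutral control wells and 100% = positive control wells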
MITF TRPM1 HTS – activators of MITF-driven TRPM1 promoter reporter, primary screen, cell-based, SK-MEL-5, luciferase, single point. 300,000 compounds, 0.75% hits. SK-MEL-5 TRPM1-promoter luciferase, 24 h; % of positive control, neutral wells = 0. AID 588334, 2011. activation, % at 12.5 µM;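 active means mean activation of at least 80% with every replicate also reaching 80%; inconclusive means mean reaches 80% but some replicate falls short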;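 further: 0% = neutral control wells and 100% = parthenolide positive control wells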
Active calls of the source: *; u = inconclusive; x = no result given; + = active, no number; [ ] = dose if it differs, or a comment. Unless noted, no stated cut-off is given here; in the data, active means inhibition above about 50%; inactive means the rest.

SMILES | INS-1E GSIS act | Dyrk1A ADPGlo | miR122 inh | NSD2 inh | Wnt bcat act | MITF TRPM1 HTS
C(=N\Nc1nc2ccccc2[nH]1)/c1cccs1 | x | -8 | 2 | 4 | 51* | 58
NNc1nc(-c2ccccc2)c2cc(Cl)ccc2n1 | 36 | 5 | x | 2 | -4 | -14
Cc1ccnc(NC(=O)Nc2cccc(F)c2)n1 | -11 | 2 | -6 | -3 | 80* | 28
CO[C@@H]1CN(C)C(=O)c2ccc(NC(=O)NC3CCCCC3)cc2OC[C@@H](C)N(C(C)=O)C[C@H]1C | 0 | x | x | x | x | x
CCN1CCN(C(=O)c2ccc3c(=O)n(CCC4=CCCCC4)c(=O)[nH]c3c2)CC1 | x | 10 | -5 | x | -4 | 24
CS(=O)(=O)N(CC(=O)NCCSc1ccccn1)c1ccc(F)cc1 | x | -5 | x | -3 | 6 | -1
Cc1ccc(C(=O)CSc2nnc(N)s2)c(C)c1 | 29 | -5 | -5 | x | 14 | 87*
COc1ccc(CCN(C)C(=O)Cn2c(=O)oc3ccccc32)cc1OC | 70* | 10 | 1 | 11 | -3 | -2
O=C(OCC(=O)N1CCCCC1)c1cc2ccccc2cc1O | x | 2 | -6 | 0 | x | 41
Nc1nc(-c2nc3ccccc3[nH]2)cs1 | 19 | 17 | -1 | -2 | 56* | x
CC1CN(C(=O)COC(=O)c2cc(Cl)ccc2[N+](=O)[O-])CC(C)O1 (stereo not drawn) | 5 | 2 | x | -3 | -1 | x
C[C@@H]1CN([C@H](C)CO)C(=O)c2cc(N(C)C)ccc2O[C@@H]1CN(C)Cc1ccc(C(=O)Nc2ccccc2N)cc1 | x | x | 220*[16.7 µM] | x | x | x
O=C1C(C=NCCCN2CCOCC2)=C(O)c2ccccc21 | x | 6 | 0 | -2 | x | 2
Clc1ccccc1-c1nc(-c2ccccc2)n[nH]1 | x | 39 | 11 | 0 | 64* | 49
COc1ccc(-c2ccc3c(n2)CCCN3Cc2ccccc2C(F)(F)F)cc1 | x | x | x | x | 38* | x
CCCN1[C@@H]2c3ccc(C4=CCCCC4)c(=O)n3C[C@H]1[C@H](CO)[C@H]2C(=O)Nc1ccccc1 | -24 | x | x | x | x | x
CCNC(=O)C[C@@H]1CC[C@@H]2[C@@H](COc3ccc(NC(=O)Nc4c(C)noc4C)cc3C(=O)N2C)O1 | 5 | x | 1[16.7 µM] | x | x | x
COc1ccc(Br)cc1C(=O)Nc1cc(C)cc(C)c1 | 82* | 1 | 11 | -1 | -4 | -2
c1ccc(-c2nc3ccccc3[nH]2)cc1 | 19 | 7 | 3 | x | 61* | 86*
Cc1cccc(C)c1NC(=O)C1NC(=O)CC1c1ccccc1 (stereo not drawn) | 9 | 9 | x | x | -2 | 7
CCCCCc1cc(=O)oc2c(C(CCN3CCCC(C)C3)c3cc(OC)c(OC)c(OC)c3)c(OC)cc(OC)c12 (stereo not drawn) | x | 3 | x | x | x | -72
CCc1nc(-c2ccc(-c3ccc(OC)cc3)nc2OC)no1 | x | -10 | 2 | 3 | 56* | 12
Cc1cccc(/C(N)=N/OC(=O)c2ccc(Br)o2)c1 | 7 | -6 | x | -1 | 46* | 58
Cc1cc2nc(C3CCCN(C(=S)Nc4ccccc4C)C3)[nH]c2cc1C (stereo not drawn) | x | 1 | 3 | -2 | -10 | -13
COc1ccc(OC)c(S(=O)(=O)N2CCC(C(=O)NCc3ccccn3)CC2)c1 | 1 | -1 | -2 | 7 | -1 | -15
SMILES | INS-1E GSIS act | Dyrk1A ADPGlo | miR122 inh | NSD2 inh | Wnt bcat act | MITF TRPM1 HTS
Cc1nnc(NC(=O)c2ccc3ccccc3c2)s1 | 25 | 4 | -3 | -6 | 40* | 92*
CN(CC(=O)Nc1ccccc1Cl)C(=O)c1cc2c(s1)CCCCC2 | -68 | -2 | -7 | 3 | 1 | 9
O=C(NCC1CCCO1)c1cc(-c2ccc(Cl)cc2Cl)on1 (stereo not drawn) | x | -2 | -7 | -1 | 37* | x
O=C1NC(=S)S/C1=C\c1cc(Cl)ccc1Cl | x | x | 10 | 24 | 11 | 35
O=[N+]([O-])c1cc(S(=O)(=O)Nc2ccc(Cl)cc2)ccc1N/N=C/c1ccncc1 | -2 | -2 | 279* | 0 | -6 | 6
CC(C)(C)NC(=O)CN(C(=O)CS(=O)CC(=O)Nc1ccc(F)cc1)c1cccc(F)c1 (stereo not drawn) | -7 | -4 | 14 | -4 | -1 | -2
Cc1cc(C(=O)COC(=O)c2ccc(Br)o2)c(C)n1Cc1ccco1 | 8 | x | x | 0 | 60* | x
C[C@@H]1CN([C@@H](C)CO)S(=O)(=O)c2ccc(C3=CCCC3)cc2O[C@H]1CN(C)S(=O)(=O)c1ccc(F)cc1 | -4 | x | -2[16.7 µM] | x | x | x
COc1ccccc1CNC(=O)C(C)Sc1ccsc1[N+](=O)[O-] (stereo not drawn) | 2 | -3 | x | -2 | -2 | 1
C/C(=N\OCc1ccc(C#N)cc1)c1ccc(S(=O)(=O)N(C)C)cc1 | 4 | -6 | x | -2 | 23 | 96*
CCC(=O)Nc1ccc(Cl)c(NC(=S)NC(=O)COc2ccc(Cl)cc2)c1 | 44* | -7 | x | 0 | -1 | 1
CCOC(=O)Cn1nc(-c2ccccc2)nc1-c1ccccc1 | x | 8 | x | -5 | 6 | x
O=C(Cc1nc2ccccc2[nH]1)c1ccc(Br)cc1 | 7 | 3 | x | 9 | 17 | 91*
CCCn1c(NC(=O)c2cccc(C)c2C)nc2ccccc21 | x | 2 | 118* | -4 | x | -9
COC(=O)[C@@H]1[C@@H](CO)[C@@H]2Cn3c(ccc(-c4cccc(F)c4)c3=O)[C@@H]2N1CC1CC1 | 5 | x | 2[16.7 µM] | x | x | x
Cc1cccc(CNc2ncnc3ccc(-c4ccccc4Cl)cc23)c1 | 7 | 6 | 0 | x | 8 | 0
O=C(NC(=S)NCC1CCCO1)c1ccc(Cl)cc1Cl (stereo not drawn) | 56* | -6 | -10 | 0 | x | 9
CC[C@H]1C/C=C\C[C@H](c2ccc(F)cc2)NC(=O)CCC(=O)N1 | 25 | x | x | x | x | x
CN1c2ccc(Br)cc2[C@@H]2[C@@H](CCN2C(=O)C2CCOCC2)[C@@H]1CO | 6 | x | -3[16.7 µM] | x | x | x
O=C(O)CNC(=O)C1(N2C(=O)c3ccccc3C2=O)CCCC1 | 25 | x | 100* | 0 | -2 | 0
COc1ccc(NC(=O)Cc2cccc(F)c2)cc1S(=O)(=O)Nc1ccccc1Cl | -13 | -3 | 332* | x | 2 | 8
Fc1ccc(-c2nc3nc4ccccc4nc3n2Cc2ccco2)cc1 | x | -40 | 2 | 1 | u | 37
O=C1c2ccccc2C(=O)N1OCCOCCOCCBr | -16 | 0 | -7 | 0 | x | -1
